Our source for the activity change, negative = inhibition values is PubChem BioAssay (NCATS).

Results filed as inconclusive are left out. A number with no mark means an inactive call. Calls come from the whole dose curve; as a rule, active = well fitted curve in either direction with a large enough effect (not every such curve was filed as active); inconclusive = small, poorly fitted or top-dose-only effect, or another doubt; inactive = flat fitted curve, though single readings scatter. Residues, ends and D or L forms follow the SMILES beside them. *: point of attachment. Cbz = O=C(OCc1ccccc1)*
% is set by controls: 0 for no effect and ±100 for the full control effect.

A short description of the assay: AP1 Signaling Pathway (AID 357). The conditions noted are these: ME-180 (cervical carcinoma) AP-1-bla reporter, EGF-induced, beta-lactamase ratio, 5 h; at 38 µM (top of the series) unless noted. Put shortly:
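Modulation of EGF-driven AP-1 transcription was assessed with a beta-lactamase reporter in ME-180 cells. Compound and EC50 EGF were co-incubated 5 hours at 37 °C before 2.5-hour CCF4 loading at room temperature and dual-emission reading.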
In the case of `CN1CCN(c2nc3cc(C(F)(F)F)ccc3n3cccc23)CC1`, the activity change, negative = inhibition was -17.4%. The figure for `O=C(O)C1=CCCNC1` is -0.308%; for `O=S(=O)(c1cccc2c(Cl)cccc12)N1CCCNCC1` it is -0.881%; for `CNc1cc(NS(=O)(=O)c2ccc(N)cc2)nc(NC)n1` it is 4.35%. Turning to `CNC(=O)c1cc2c(cn1)[nH]c1ccccc12`, the activity change, negative = inhibition was 0.843%. On to `CC(C)(CO)Cc1cc(C(C)(C)C)c(O)c(C(C)(C)C)c1`, for which the activity change, negative = inhibition is 4.82%. The result for `N=C(N)c1ccc(N)cc1` reads 6.35%; that for `NC(=Nc1ccccc1)NC(=O)c1nc(Cl)c(N)nc1N`, -5.68%. Take `NCCCCN`: the activity change, negative = inhibition was 15.3%. The result for `N=C(N)c1ccccc1` reads 10.4%. For the compound `N=C(N)SCCc1cnc[nH]1`, the activity change, negative = inhibition was 5.57%. With `COc1ccccc1N1CCN(CCCCNC(=O)c2ccc3ccccc3c2)CC1`, the activity change, negative = inhibition was 1.71%.

Consider `CCN(c1nc(N)c(C(=O)N=C(N)N)nc1Cl)C(C)C`, for which the activity change, negative = inhibition was 29.9%. For the compound `COc1cc(CC(=O)O)ccc1O`, the activity change, negative = inhibition was 8.32%. In the case of `C#CCn1c(=O)c2c(ncn2C)n(C)c1=O`, the activity change, negative = inhibition is 8.56%. Take `Nc1ncnc2c1ncn2C1CCCC1`: the activity change, negative = inhibition is -12.9%.

Take `Cn1ccnc1`: the activity change, negative = inhibition is -6.19%. In the case of `Cn1c(=O)c2[nH]c(C3CCCC3)nc2n(C)c1=O`, the activity change, negative = inhibition is 0.66%. For `O=[N+]([O-])c1cccc2c(Br)[nH]nc12`, the activity change, negative = inhibition was 1.06%.

On to `CC(N)=O`, for which the activity change, negative = inhibition was 9.17%. Regarding `COc1ccc2c(c1)c(CC(=O)O)c(C)n2Cc1ccc(Cl)cc1`, the activity change, negative = inhibition was -18.2%. The result for `CCCCCCCCCCCCCCC[C@H](O)[C@H](N)CO` reads 5.73%. As to `Oc1ccc(Cn2cc[nH]c2=S)cc1`, the activity change, negative = inhibition is -3.65%. The figure for `C=CC[C@H](N)C(=O)O` is 12.7%; for `CCN(CC)CCCCCCCCOC(=O)c1cc(OC)c(OC)c(OC)c1` it is 20.2%; for `COc1ccccc1N1CCN(CCCCN2C(=O)c3ccccc3C2=O)CC1` it is -12.6%. For the compound `COc1ccc(CCN(C)CCc2ccc(OC)c(OC)c2)cc1OC`, the activity change, negative = inhibition is 10.7%. The figure for `C[C@](Cc1ccc(O)c(O)c1)(NN)C(=O)O` is -13.3%; for `CC(C)[C@H](NC(=O)OCc1ccccc1)C(=O)N[C@H](C=O)Cc1ccccc1` (Cbz-Val-Phe-aldehyde) it is -8.71%. The result for `Cc1cccc(C(=O)NCN2CCN(c3ccccc3C#N)CC2)c1` reads -12.1%; that for `O=c1onc2cnc3ccccc3n12`, -2.81%. For the compound `O=C(O)Cc1c[nH]c2ccc(O)cc12`, the activity change, negative = inhibition was 21.9%.

On to `Cc1nc(N=Nc2ccc(C(=O)O)cc2)c(COP(=O)(O)O)c(C=O)c1O`, for which the activity change, negative = inhibition is -5.94%.
